In PubChem BioAssay (NCI):
About 79,000 compounds went through this panel and 15% of them were active in at least one assay; those are over-represented in the sample as a whole. A number with no mark means an inactive call. Calls of active or inactive are those of the source. No stated cut-off is given here; in the data, active means growth inhibition above about 70%; inactive means the rest.

Experiments:
[1] = NCI Yeast Anticancer Drug Screen. Data for the rad50 strain (AID 155);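 further: 0% = growth of vehicle-only cultures of the same strain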; details: S. cerevisiae rad50 strain growth inhibition; at 50.0 µM; active compounds read high
Method in brief: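 Readout: growth inhibition relative to vehicle-treated cultures. Compound exposure was carried out in a genetically defined yeast strain deficient in DNA damage repair.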

[2] = NCI Yeast Anticancer Drug Screen. Data for the mec2-1 strain (AID 157); details: S. cerevisiae mec2-1 strain, at 50.0 µM, active compounds read high
Method in brief: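 Strain: mec2-1 (DNA repair/cell cycle alteration). Compound exposure, then growth measured; inhibition expressed relative to vehicle.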

[3] = NCI Yeast Anticancer Drug Screen. Data for the sgs1 mgt1 strain (AID 161);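 further: 0% = growth of cultures given vehicle only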; details: S. cerevisiae sgs1 mgt1 strain, at 50.0 µM, active compounds read high
Method in brief: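 Inhibition of yeast growth, normalised to vehicle-treated controls, is reported for a strain bearing genetic alterations in DNA damage repair.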

[4] = NCI Yeast Anticancer Drug Screen. Data for the cln2 rad14 strain (AID 165);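 further: 0% = growth equal to vehicle treated cultures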; details: S. cerevisiae cln2 rad14 strain, at 50.0 µM, active compounds read high
Method in brief: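 Compounds are applied to the cln2 rad14 yeast strain, and growth is then compared with that of vehicle-treated cultures to give inhibition.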

[5] = NCI Yeast Anticancer Drug Screen. Data for the bub3 strain (AID 167); details: S. cerevisiae bub3 mutant strain, at 50.0 µM, active compounds read high
Method in brief: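 Readout: yeast growth inhibition, expressed relative to vehicle-only wells. The test organism is a mutant strain from a panel with lesions in DNA repair or checkpoint genes.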

[6] = NCI Yeast Anticancer Drug Screen. Data for the mlh1 rad18 strain (AID 175); details: S. cerevisiae mlh1 rad18 strain growth inhibition; at 50.0 µM; active compounds read high
Method in brief: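 Read-out is yeast growth inhibition, calculated against vehicle-only controls. The compound was applied to a strain engineered with DNA damage repair alterations.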

| Structure (SMILES) | growth inhibition [1] | growth inhibition [2] | growth inhibition [3] | growth inhibition [4] | growth inhibition [5] | growth inhibition [6] |
| --- | --- | --- | --- | --- | --- | --- |
| COc1ccc(N2C(=O)CSC2=S)cc1 | 58.6% | 0% | 24.1% | -9.15% | -4.85% | 33.1% |
| NC(=O)C(F)(F)C(F)(F)C(N)=O | -28.1% | -16.8% | -15% | -51.6% | 3.25% | -1.9% |
| O=C(O)CCC(=O)NNc1nc2ccccc2s1 | 22.1% | 2% | 29.1% | 19.8% | -13.2% | 44.4% |
| CC(C)(CCCCC(C)(C)NC1=NCCO1)NC1=NCCO1 | -0.2% | -8.8% | 9.9% | -20.6% | -4.45% | -9.4% |
| O=[N+]([O-])c1ccc(N/N=C\C2C=CCCC2)c([N+](=O)[O-])c1 (configuration not stated) | -13.2% | -0.1% | -5.65% | -31.8% | -1.05% | -19.9% |
| Cc1ccccc1C(=O)N(C(C)C)C(C)C | 12.8% | -6.45% | 7.2% | -12.6% | 15.2% | 1% |
| O=C(O)/C(=C\c1cc2c(cc1[N+](=O)[O-])OCO2)c1ccccc1 | 3.8% | -5.35% | 6.8% | -41% | -22.9% | 17.9% |
| CCc1ccccc1O | 6.1% | -7.6% | 3.3% | -25% | -11.7% | 1.4% |
| O=C(O)c1cc(Cl)ccc1[N+](=O)[O-] | 18.6% | -11% | 5.5% | 7.65% | 2.3% | 11% |
| COC(=O)Oc1ccccc1C(=O)O | -25.2% | -22.6% | -15.6% | 0.2% | -24.6% | -5.55% |
| COC1=C(NCCc2ccccc2)C(=O)C(OC)=C(NCCc2ccccc2)C1=O | -43.2% | -4.7% | 18.9% | -22.3% | 1.5% | -11.6% |
| C=CCOCC(O)CO (configuration not stated) | 32.5% | -3.9% | 29.8% | 16.8% | 10.1% | 28.1% |
| Cc1cc(OCCOC(=O)Nc2ccccc2C(F)(F)F)cc(C)c1Cl | -7.6% | -5.2% | -3.35% | -44.4% | -3.5% | 10.8% |
| Brc1ccccc2cc(-c3ccccc3)nc1-2 | 54.9% | 30.5% | 34.5% | 19.9% | 37.2% | -7% |
| N=c1c(C(=O)O)cccn1O | 8.1% | -5.1% | 9.1% | -50.9% | -6.55% | 4.9% |
| COc1ccc(Cc2ccc(Cl)cc2)c(OC)c1 | 3.3% | 2.25% | 19.8% | 15.2% | -12.2% | -5.15% |
| Oc1ccc(-c2csc(NNC3=NC/C(=C/c4ccc5c(c4)OCO5)S3)n2)cc1O | 30.9% | -16.9% | 40.4% | -11.4% | 21.1% | 40.8% |
| CCOC(=O)NN(C(=O)OCC)C(C(=O)c1ccccc1)N(NC(=O)OCC)C(=O)OCC | 27.6% | 9.9% | 16.9% | 46.4% | 20.9% | 22.4% |
| CN(c1ccc(Br)cc1)c1nc(N)nc(N)c1N=O | 16.4% | -10.6% | 5.05% | -98.6% | 5.2% | -1.8% |
| CCNc1ccc(Cl)cc1[N+](=O)[O-] | -28.8% | -66.2% | 11.9% | -6.95% | -33.4% | -26.6% |
| CCCCS(=O)(=O)CCCCCCl | 1.55% | -2.95% | -6.25% | -13.5% | -6.45% | 9.55% |

| Structure (SMILES) | growth inhibition [1] | growth inhibition [2] | growth inhibition [3] | growth inhibition [4] | growth inhibition [5] | growth inhibition [6] |
| --- | --- | --- | --- | --- | --- | --- |
| O=C(O)c1ccccc1C(=O)c1ccc(F)c2ccccc12 | 11% | 26.9% | 18.6% | 21.1% | 3.75% | 10.7% |
| Cc1cccc(C)c1NC(=S)/N=C/C1=C(O)c2ccccc2C1=O | -36.8% | -17.2% | -10.2% | 13.8% | -7.5% | 23.6% |
| CN(C)CCSc1nc2ccccc2s1 | 7.6% | 6.55% | 28.7% | 13.3% | -16.6% | 31.1% |
| O=S(=O)(Cl)c1cc(Cl)ccc1Cl | 24.8% | -19.8% | -17.1% | -72.2% | -3.6% | -4.1% |
| O=C(Oc1ccc[nH]c1=O)C1CCC1 | -15.3% | 3% | -0.55% | 2.7% | 12.8% | -4.75% |
| OCCCc1nc2ccccc2[nH]1 | -10.3% | -21.8% | -15.1% | 8.85% | -17.7% | 11.1% |
| COC(=O)n1c(=O)oc2ccc(Br)cc21 | 99% (active) | 99.1% (active) | 99.4% (active) | 99.4% (active) | 99.5% (active) | 99.2% (active) |
| Cc1ccccc1NC(=O)Oc1ccc2c(C)cc(=O)oc2c1 | -3% | 12.2% | 14.4% | -17.2% | 14.3% | 24.9% |
| c1ccc(Oc2nnc3c4ccccc4ccn23)cc1 | 11.4% | -9.55% | 0.1% | -4.4% | 3.9% | -0.35% |
| CCC[CH2][Ge]([Cl])([Cl])[CH2]CCC | 28.6% | 30.8% | 30.9% | 14.9% | 40.9% | 33.4% |
| COc1ccc(C(NCCn2cnc3c2c(=O)n(C)c(=O)n3C)c2ccccc2)cc1 (configuration not stated) | 19.4% | 4.05% | 11.2% | -33.6% | -4.5% | 18.8% |
| COC1(OC)CCC(OC)(OC)C(OC)(OC)C1(OC)OC | 4.75% | 8.1% | 11.7% | -4.2% | -16.2% | 2.75% |
| C/C(=N/O)C1CC(C)([N+](=O)[O-])CCC1(C)O (configuration not stated) | -8.15% | -13.6% | -19.2% | -8.5% | 5.45% | 5.65% |
| N=c1ccc([N+](=O)[O-])cn1O | 13.4% | 11.7% | -2% | -41.5% | -2.8% | 1.95% |
| Nc1nc(Cc2ccccc2)c(CCCNc2ccccc2)c(=O)[nH]1 | -4.95% | 5.05% | 6.45% | -74.3% | 1.75% | -12.8% |
| CSc1cc(Br)ccc1-n1c(C(=O)c2ccccc2)c(SC)n(-c2ccccc2)c1=O | -0.05% | 21.3% | 20.6% | 7.65% | 15.7% | 5.05% |
| O=C1CSC=NN1c1ccccc1 | -12.8% | -6.75% | -14.9% | -9.75% | 5.75% | 3.9% |
| O=C(O)c1cccc(F)c1C(=O)O | -4.5% | -3.65% | -1.5% | -20.4% | -2.95% | 7.3% |
| OC(C1=NNC(C(O)c2ccccc2)=NN1)c1ccccc1 (configuration not stated) | -29% | 4.7% | 22% | -20.4% | -2.45% | 5.8% |
| Cc1c[nH]c2nc(C)n(-c3ccc(F)cc3)c(=N)c12 | 4.1% | 2.4% | -9.05% | -14.6% | 5.3% | 5.3% |
| C[P+]1(CCc2ccc(Cl)cc2)CC=CC1 | -4.15% | 5.2% | -2.9% | -18.9% | 0.2% | -3.95% |
